High-throughput results as filed in PubChem BioAssay.
Compounds with a hit are over-represented: about 12% of the library has one in this group of screens.
TDP1 block – inhibitors of human tyrosyl-DNA phosphodiesterase TDP1; Q9NUW8; recombinant TDP1, AlphaScreen DNA substrate cleavage; Potency, µM (highest dose often 130 µM), for inactives: at the top dose activity change, negative = inhibition, hits mostly inhibitors; actives 0.28% (n = 350,000); further: on the % scale 0 is the no-effect control and ±100 the full control effect; nearly all actives have a fitted effect of over 40% in size
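E. coli-derived human Tdp1, 1 nM final. Cpd preinc 15 min RT; substrate 15 nM final, 5 min RT; AS bead mix 10 ug/ml final, 10 min RT. Signal loss = tyrosine-FITC cleavage. No-enzyme wells = max signal.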
Sfp inh – Sfp phosphopantetheinyl transferase inhibition; Q9F4F7; Biochemical Sfp PPTase activity, qHTS; Potency, µM, inactives show largest response in the series, negative = inhibition, most hits filed as inhibitors; actives 3.5% (n = 310,000);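 further: the enzyme is Sfp with the accession as filed and its product quenches rhodamine fluorescence; 0% = enzyme reaction without inhibitor and -100% = no enzyme wells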
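Step 1, compound plus 15 nM Sfp-PPTase, 15 min, room temperature. Step 2, add rhodamine-CoA (5 uM) and BHQ-2-YbbR (12.5 uM). Step 3, read 525/598 nm fluorescence at 0 and 30 min.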
BAZ2B inh – inhibitors of human BAZ2B bromodomain | Q9UIF8 | AlphaScreen BAZ2B-H3K14Ac peptide displacement | Potency, µM (doses to about 114 µM), inactives show at the top dose activity change, negative = inhibition, usual class: inhibitors | actives 4.4% (n = 360,000) | AID 504333; further: on the % scale 0 is the no-effect control and ±100 the full control effect; nearly all actives have a fitted effect of over 60% in size
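Multi-concentration screen (max 110 uM) measuring displacement of acetylated histone H3 peptide from BAZ2B by AlphaScreen, using 50 nM protein, 50 nM peptide and 10 ug/mL streptavidin donor plus Ni-chelate acceptor beads.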
HP1b binding inh – HP1-beta chromodomain-methylated histone interaction inhibition | AID 540317 | actives 0.56% (n = 390,000) | AlphaScreen HP1-beta / biotin-H3K9me3 peptide binding | P83916 | Potency, µM (doses to about 114 µM), inactives show top-dose activity change, negative = inhibition, most hits filed as inhibitors; further: nearly all actives have a fitted effect of over 70% in size
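Compound inhibition of the preformed complex between 50 nM HP1-beta and 50 nM biotinylated H3K9me3 peptide was read by AlphaScreen. Buffer was PBS pH 7.4 with 0.01% Tween-20. Incubations ran 30 min at room temperature, with 10 ug/mL donor/acceptor beads.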
G9a block – G9a (human) methyltransferase inhibition; G9a H3K9 monomethylation, AlphaScreen, 2 h; AID 504332; actives 8.8% (n = 350,000); Potency, µM (highest dose often 102 µM), for inactives: at the top dose activity, negative = inhibition, hits mostly inhibitors; further: on the % scale 0 is the no-effect control and ±100 the full control effect; nearly all actives have a fitted effect of over 75% in size
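Quantitative HTS format: methyltransferase activity on a biotin-tagged H3K9 peptide is measured by AlphaScreen, using a rabbit anti-monomethyl-H3K9 antibody with streptavidin donor and anti-IgG acceptor beads. Final levels are 20 nM enzyme, 500 nM peptide, 20 uM SAM; 2 h RT.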
JMJD2A Tudor – blocks the human JMJD2A Tudor domain; O75164; AlphaScreen JMJD2A-Tudor / H3K4me3 peptide binding; Potency, µM (top dose mostly 114 µM), for the others: at the highest dose activity change, negative = inhibition, hits mostly inhibitors; actives 4.4% (n = 390,000); further: on the % scale 0 is the no-effect control and ±100 the full control effect; nearly all actives have a fitted effect of over 50% in size
* marks the source's active call; other numbers are inactive results; ? = inconclusive; . = no result given; [ ] = remark or other dose. The call rests on the fitted dose curve; in most records, active means well fitted curve in the direction sought with a large enough effect; inconclusive means small, poorly fitted or top-dose-only effect, or another doubt; inactive means no such curve, though single readings can be large; an effect the other way counts as inactive or inconclusive. Potency means the concentration at half of the fitted maximal effect.

SMILES	TDP1 block	Sfp inh	BAZ2B inh	HP1b binding inh	G9a block	JMJD2A Tudor
Cc1cc(C)n(-c2ccc(C(=O)Nc3cccnc3Cl)cc2)n1	2%	7%	-1%	23%	-34%	-9%
CC(C(=O)Nc1ccc(C#N)cc1)N(C)CC(=O)N(C)c1c(N)n(Cc2ccccc2)c(=O)[nH]c1=O (centres undefined)	-1%	.	.	3%	.	-17%
CCSc1nc2c(c(=O)[nH]c(=O)n2C)n1CC(O)COc1ccccc1 (centres undefined)	5%	10%	.	48%	9%	-14%
COC(=O)c1sccc1NC(=O)CN(C)NS(=O)(=O)c1ccc([N+](=O)[O-])cc1	5%	-15%	-12%	-1%	-20%[59 µM]	56µM*
Cc1ccc(-c2nc(CS(=O)(=O)CC(=O)NCCN3CCCC3)c(C)o2)cc1	1%	3%	-5%	23%	-11%	-19%
COc1ccc(-c2[nH]c(-c3ccc(O)cc3)nc2-c2ccccc2)cc1	12%	.	10µM*	-22%	?	63µM*
CCOc1ncccc1C(=O)Nc1cc(S(=O)(=O)N2CCCCC2)ccc1OC	1%	.	13%	21%[57 µM]	10µM*	-18%
COc1ccc(/C=N/NC(=O)COc2ccc3ccccc3c2)c(C(=O)O)c1OC	5%	14%	-11%	20%	-6%[59 µM]	50µM*
COc1cc(/C=C/C(=O)OCc2csc(CC(=O)Nc3ccc(C)cc3)n2)ccc1OCC#N	3%	.	8%	27%	10µM*	-21%
Cc1nc2ncccn2c1-c1csc(Nc2ccccc2)n1	5%	56µM*	-37%	-18%	25µM*	?
Cc1cc(C)c(NC(=O)COC(=O)C2CCCCC2)c(C)c1	3%	.	0%	30%	24%[12.7 µM]	-12%
Cc1ccc2[nH]cc(C(c3ccccc3)c3ccc(C)s3)c2c1 (centres undefined)	9%	.	-37%	8%	?	?
O=c1c2ccccc2[nH]c(=S)n1CCCN1CCOCC1	3%	-9%	-33%	31%	18µM*	-24%
CN(C)CCCn1c(SCc2c(Cl)cccc2Cl)nnc1-c1ccncc1	.	-17%	71µM*	?	10µM*	20µM*
Cc1ccc(-c2ccccc2)n1-c1cccc(C(=O)O)c1	7%	-20%	-35%	-6%	50µM*	?
Cc1cc(C)c2sc(NC(=O)c3ccc(N4C(=O)CCC4=O)cc3)nc2c1	8%	20%	-6%	41%	5%	2%
Cc1ccccc1NCC(=O)N=Nc1c(O)[nH]c2ccc([N+](=O)[O-])cc12	5%	6%	-6%	43%	?	-21%
O=S(=O)(Nc1ccc(N2CCCCC2)cc1)c1cccs1	10%	-24%	?	-26%	35µM*	?
CN(C)c1ccc(Nc2ncnc3c2c(-c2ccccc2)cn3-c2cccc(Cl)c2)cc1	13%	.	4.5µM*	?	8.9µM*	13µM*
O=C(CCN1CCCCC1)Nn1c(=S)[nH]c2ccccc2c1=O	1%	50µM*	?	16%	?	0.71µM*
Cc1cc(C)cc(S(=O)(=O)c2cn(C)c3cc(N4CCCC4)c(F)cc3c2=O)c1	4%	.	-3%	42%	1%[59 µM]	-14%
COc1cc(/C=N/NC(=O)C2COc3ccccc3O2)cc(OC)c1OC (centres undefined)	3%	7%	-3%	35%	-9%	-4%
Cc1cc(Br)ccc1NC(=O)CN1C(=S)NC(C)(C)CC1C (centres undefined)	1%	?	-13%	-18%	32µM*	2%
CC(=O)C(Sc1ccc2nnc(-c3ccc(C)cc3)n2n1)C(C)=O	2%	-14%	-2%	22%	32µM*	?
COc1cc(/C=N/n2c(C3CCCCC3)n[nH]c2=S)ccc1O	.	?	-14%	?	3.5µM*	11µM*
SMILES	TDP1 block	Sfp inh	BAZ2B inh	HP1b binding inh	G9a block	JMJD2A Tudor
Cc1ccc(OCC(=O)Nc2ccc(S(=O)(=O)N3CCN(C)CC3)cc2)cc1	0%	7%	-37%	53%	11µM*	-13%
COc1ccc(C2CC(=O)c3c(C)nc(N4CCN(Cc5ccccc5)CC4)nc3C2)cc1OC (centres undefined)	7%	-20%	?	-14%	35µM*	?
Cc1ccc(C(C)CCN2CCC(n3nccc3NC(=O)c3ccccc3)CC2)o1 (centres undefined)	7%[56.1 µM]	-23%	-25%	-19%	28µM*	-21%
CCCCc1nc2ccn(CC(=O)N(C)C)c(=O)c2n1Cc1ccc(-c2ccccc2-c2nn[nH]n2)cc1	-1%	50µM*	.	.	-9%[59 µM]	.
Cc1cccc(C(=O)NC(NC(=S)Nc2ccc(S(N)(=O)=O)cc2)C(Cl)(Cl)Cl)c1 (centres undefined)	0%	-8%	?	17%	?	-21%
O=c1cc(-c2cc3ccccc3oc2=O)c2ccc(O)cc2o1	11%	-12%	.	.	.	.
O=C(CN1c2ccccc2Sc2ccccc21)NNC(=S)Nc1ccc(Cl)cc1Cl	10%	11%	-5%	13%	66%[59 µM]	-23%
Fc1cccc(Cl)c1-c1nnc2ccc(C(F)(F)F)cn12	2%	15%	3%	36%	13%	-9%
CC(C)CNS(=O)(=O)c1ccc(S(=O)(=O)N2CCC(N3CCCCC3)CC2)cc1	.	2%	2%	11%	1%	-7%
S=c1[nH]nc(-c2ccccc2)c2ccccc12	-3%	15%	-24%	-6%	?	-17%
COc1ccc(-c2cn3nc(N4CCC(C(=O)Nc5cc(Cl)ccc5OC)CC4)sc3n2)cc1	4%	.	4%	35%	-7%[59 µM]	-6%
COC(=O)c1ccc(COC(=O)C(NC(=O)Cc2ccccc2)C(C)C)cc1 (centres undefined)	-20%	.	-3%	37%	-40%	3%
Cc1ccc(-n2[nH]c(=O)c(-c3ccccn3)c2C)cc1	0%	1%	45µM*	6%	-1%	-31%
COc1ccc(Cl)cc1NC(=S)NNC(=O)c1cccnc1	8%	7%	5%	3%	25µM*	-25%
O=C(COC(=O)CN1C(=O)C2CCCCC2C1=O)Nc1c(Cl)cccc1Cl (centres undefined)	0%	.	5%	45%	2%[12.7 µM]	4%
CCc1sc(C(=O)NCc2ccco2)cc1Br	.	-5%	?	26%	56µM*	-21%
CC(OC(=O)c1ccc(Cl)c(S(=O)(=O)Nc2ccc(F)cc2)c1)C(=O)NC(N)=O (centres undefined)	0%	15%	5%	61%	26%	-11%
COc1cc(OC)cc(C(=O)N[C@H](C(=O)Nc2c(C)n(C)n(-c3ccccc3)c2=O)C(C)C)c1	0%	.	.	44%	.	-8%
COC(=O)C1=C(C)N(Cc2ccc(C)cc2)C(=O)C1	8%	10%	1%	25%	-8%	-1%
O=c1[nH]c(NNC(=S)NCc2ccccc2)nc2c1C1(CCCCC1)Cc1ccccc1-2	11%	-14%	?	?	20µM*	?
Cc1ccc2nc(NC3=NC(CC(=O)O)C(=O)N3)nc(C)c2c1 (centres undefined)	2%	-8%	-14%	.	-46%[59 µM]	.
Cc1cc(C)c2oc(-c3ccc(C)c(NC(=S)NC(=O)/C=C/c4ccco4)c3)nc2c1	0%	40µM*	-30%	6%	-44%[59 µM]	-29%
COc1cc(C(c2c(O)nc(SC)[nH]c2=O)c2c(O)nc(SC)[nH]c2=O)cc(OC)c1OC	.	?	9%	31%	-1%[0.501 µM]	8%
